Beta cell apopt – inhibitors of cytokine-induced beta cell apoptosis, primary screen, luminescence | INS-1E cytokine-induced death, ATP luminescence, 48 h; percent of positive-control rescue, neutral wells zero | protection from apoptosis, % (test concentration not listed) | 0.8% of 300,000 active | AID 435005, 2010;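 active = Every replicate reaches about 75%, or at least half do and their mean reaches it too, limit read from the data; inconclusive = At least half of replicates reach the limit but their mean does not; inactive = Under half of replicates reach the limit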;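 also: 0% = cytokine-treated negative control wells and 100% = positive control rescue; higher means more ATP so stronger rescue from cytokine killing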
CSC inhib – cancer stem cell viability inhibitors, primary screen, luminescence; inhibition, % at 7.5 µM; 1.1% of 300,000 active; cancer stem cell-like cells viability; in the data active = inhibition above about 75%; inconclusive = no clear call, values can overlap the other calls; tested in HMLE shEcad cells
Mdm2-MdmX inh – inhibitors of human Mdm2-MdmX association, primary screen, cell-based, luminescence, split luciferase, SaOS-2, uHTS. Protein Mdm4 (Homo sapiens) + E3 ubiquitin-protein ligase Mdm2 (Homo sapiens), …. SaOS-2 split-luciferase Mdm2/MdmX complementation. inhibition, % at 8 µM. 3% of 330,000 active. AID 485346, 2010;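 active = inhibition of at least 50% at 8 µM in the primary screen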
Target sequence (O15151 whole entry, looked up): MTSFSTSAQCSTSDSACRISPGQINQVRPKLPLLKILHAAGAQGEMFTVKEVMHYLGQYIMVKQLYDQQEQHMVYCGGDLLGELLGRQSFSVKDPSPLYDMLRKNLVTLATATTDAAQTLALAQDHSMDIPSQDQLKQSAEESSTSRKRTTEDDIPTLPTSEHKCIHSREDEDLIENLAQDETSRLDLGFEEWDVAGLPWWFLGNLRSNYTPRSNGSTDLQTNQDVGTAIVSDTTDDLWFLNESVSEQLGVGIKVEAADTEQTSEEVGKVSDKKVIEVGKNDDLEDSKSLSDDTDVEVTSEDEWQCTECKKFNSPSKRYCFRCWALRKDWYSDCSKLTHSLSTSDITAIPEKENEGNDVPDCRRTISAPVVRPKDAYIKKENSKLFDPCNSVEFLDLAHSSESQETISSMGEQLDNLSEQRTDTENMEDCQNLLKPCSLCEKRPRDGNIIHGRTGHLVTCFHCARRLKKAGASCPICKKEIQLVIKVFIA
Target sequence (Q00987 whole entry, looked up): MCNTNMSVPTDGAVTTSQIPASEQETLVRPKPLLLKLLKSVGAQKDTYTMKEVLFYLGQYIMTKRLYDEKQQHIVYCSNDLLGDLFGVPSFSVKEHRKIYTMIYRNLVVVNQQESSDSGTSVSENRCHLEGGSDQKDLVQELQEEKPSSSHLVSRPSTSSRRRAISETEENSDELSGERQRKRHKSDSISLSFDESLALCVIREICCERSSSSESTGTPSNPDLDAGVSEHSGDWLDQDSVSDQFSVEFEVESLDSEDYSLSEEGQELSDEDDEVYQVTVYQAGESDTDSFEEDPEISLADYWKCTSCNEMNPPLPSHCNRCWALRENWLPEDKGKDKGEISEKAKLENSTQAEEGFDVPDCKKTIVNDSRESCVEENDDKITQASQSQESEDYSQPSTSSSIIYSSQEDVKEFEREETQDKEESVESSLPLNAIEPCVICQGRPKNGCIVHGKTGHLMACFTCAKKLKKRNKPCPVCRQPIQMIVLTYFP
PAX8 reporter – inhibitors of PAX8-driven TPO luciferase reporter, primary screen, RMG-I cells, single concentration; SteadyGlo, 24 h; inhibition, % at 12.6 µM; 1.2% of 360,000 active; AID 652154, 2013;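 active = mean replicate inhibition at least 60% with every replicate also reaching 60%; inconclusive = only one of the two criteria is met; inactive = mean below 60% and not all replicates reaching 60%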;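 also: luciferase light reporting Pax8 driven TPO promoter activity; plate controls were median of neutral control wells for no effect and mitoxantrone controls for full effect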
Shn3 inh set2 – reduction of Shn3 3'UTR firefly luciferase signal, primary screen, Schnurri-3 inhibitor project, cell-based, Clone20 osteoblasts, set 2. 0.52% of 360,000 active. Clone20 osteoblast Shn3 3'UTR firefly luciferase, 24 h. inhibition, % at 12.5 µM;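 active = mean inhibition of at least 75% with every replicate also reaching 75%; inconclusive = mean inhibition at least 75% but some replicate below; inactive = mean inhibition below 75%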;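 also: 0% = median of neutral control wells and 100% = pilot-screen positive control compound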
Gli-Sufu antag – Gli-Sufu pathway antagonists, primary screen, luciferase luminescence, Sufu-KO-LIGHT cells, uHTS | Sufu-KO-LIGHT fibroblasts, Gli luciferase reporter luminescence | inhibition, % at 5 µM | 0.74% of 340,000 active | AID 588413, 2011;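 active = inhibition above about 55%, limit read from the data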;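 also: 0% = DMSO-treated cells and 100% = wells with medium but no cells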
The depositor's hits bear a star; ? = inconclusive; nt = not tested or not shown. An excerpt weighted towards active compounds, which were near 4% of everything screened.

SMILES	Beta cell apopt	CSC inhib	Mdm2-MdmX inh	PAX8 reporter	Shn3 inh set2	Gli-Sufu antag
CCN(CC)c1ccc(C(=C2C=CC(=[N+](CC)CC)C=C2)c2ccccc2)cc1	nt	nt	nt	113.0*	96.7*	92.3*
CC(C)CC#Cc1ccc2c(c1)O[C@@H](CN(C)S(=O)(=O)c1ccc(F)cc1)[C@H](C)CN([C@H](C)CO)S2(=O)=O	nt	nt	nt	67.5*	nt	nt
CN1C(=O)c2cc(NC(=O)c3cccc(Cl)c3)ccc2OC[C@H]2O[C@@H](CC(=O)NC3CCCCC3)CC[C@H]21	nt	nt	nt	16.1	nt	nt
Cc1cc(N/N=C/c2ccc(O)cc2O)nc(-c2ccccc2O)n1	75.9*	99.1*	nt	nt	20.4	0.7
Cc1cccc(S(=O)(=O)N2CCCCN3[C@H](CO)[C@H](c4ccc(C#C[C@H](C)O)cc4)[C@H]3C2)c1	nt	nt	nt	86.1*	nt	nt
COc1cc(OC)cc(-c2nnc(SCC(=O)N(Cc3ccccc3)C(C)(C)C)o2)c1	20.1	113.1*	40.1	nt	14.9	12.2
C[C@@H]1CCCCO[C@@H](CN(C)Cc2ccc(Cl)c(Cl)c2)[C@H](C)CN([C@H](C)CO)C(=O)c2cc(NC(=O)c3ccccc3)ccc2O1	nt	nt	nt	96.6*	nt	nt
Cc1cc(C2=NNC(=NC3CC3)SC2)c(C)n1-c1ccccc1	nt	nt	nt	77.0*	94.1*	90.5*
CO[C@H]1CN(C)C(=O)c2cc(NC(=O)NC(C)C)ccc2OC[C@H](C)N(CC2CC2)C[C@H]1C	nt	nt	nt	2.6	nt	nt
O=C(C[C@H]1CC[C@@H]2[C@H](COC[C@@H](O)CN2S(=O)(=O)c2cccc(Cl)c2)O1)Nc1ccc(-c2ccccc2)cc1	nt	nt	nt	106.4*	nt	nt
COc1ccc(S(=O)(=O)Nc2ccc3c(c2)C(=O)N([C@@H](C)CO)C[C@H](C)[C@@H](CN(C)S(=O)(=O)c2ccc(C)cc2)O3)cc1	nt	nt	nt	14.9	nt	nt
C[C@H](CO)N1C[C@H](C)[C@@H](CN(C)C(=O)NC2CCCCC2)OCCCC[C@H](C)Oc2ccc(NC(=O)Nc3ccc(C(F)(F)F)cc3)cc2C1=O	nt	nt	nt	49.3	nt	nt
c1ccc(COc2ccc(OCCCN3CCCC3)cc2)cc1	6.8	-18.0	-48.0	67.3*	-18.4	22.3
C[C@@H]1CCCCO[C@@H](CN(C)Cc2ccc(C(F)(F)F)cc2)[C@H](C)CN([C@H](C)CO)C(=O)c2cc(NS(=O)(=O)c3ccc(Cl)cc3)ccc2O1	nt	nt	nt	103.4*	nt	nt
O=C(C[C@@H]1CC[C@H](NC(=O)c2ccc3c(c2)OCO3)[C@@H](CO)O1)NC1Cc2ccccc2C1	nt	nt	nt	1.7	nt	nt
C[C@@H]1CN([C@@H](C)CO)C(=O)c2cc(NC(=O)Cc3ccccc3)ccc2O[C@@H](C)CCCCO[C@@H]1CN(C)Cc1ccc(C(F)(F)F)cc1	nt	nt	nt	96.6*	nt	nt
O=C(C[C@H]1C=C[C@@H](NC(=O)c2ccccn2)[C@@H](CO)O1)NCc1cc(F)cc(F)c1	nt	nt	nt	-0.4	nt	nt
O=C(C[C@H]1C[C@H](C(=O)N2CCOCC2)[C@@]2(CCC3CCCC3)c3[nH]c4cc(-c5ccco5)ccc4c3CCN2C1=O)NCCN1CCOCC1	nt	nt	42.7	-7.5	-2.8	4.0
O=C(CCNS(=O)(=O)c1ccccc1)N1CCCCCCC1	2.5	nt	-2.1	-29.9	-19.3	-21.2
COc1ccc(S(=O)(=O)N2CCCCN3[C@H](C2)[C@@H](c2ccc(C#CC(C)C)cc2)[C@@H]3CO)cc1	nt	nt	nt	90.8*	nt	nt
CCN1/C(=C/c2ccc3cc(C)ccc3[n+]2CC)Sc2cc(C)ccc21	nt	nt	nt	88.8*	?	90.2*
CC1=CC(C)(C)N2C(=O)C3(C(C#N)=C(N)OC4=C3C(=O)CCC4)c3c(C)c(C)cc1c32 (stereo not drawn)	-0.3	-5.7	27.5	nt	-15.0	7.9
CN(C)C(=O)C[C@H]1CC[C@@H](NC(=O)NC2CCCCC2)[C@H](CO)O1	nt	nt	nt	-13.3	nt	nt
COc1ccc(-n2c(=S)[nH]c3cc(C(=O)Nc4ccccc4OC)ccc3c2=O)cc1	76.6*	-11.5	40.2	-12.1	nt	nt
COc1ccc(NC(=O)CCS(=O)(=O)c2ccc(Cl)cc2)cc1	-0.9	-14.7	-37.5	-5.9	9.7	4.0
SMILES	Beta cell apopt	CSC inhib	Mdm2-MdmX inh	PAX8 reporter	Shn3 inh set2	Gli-Sufu antag
CN1CCCCN2[C@@H](CO)[C@H](c3ccc(-c4ccccc4)cc3)[C@@H]2C1	nt	nt	nt	-27.1	nt	nt
Cc1ccc(S(=O)(=O)N2CC[C@@H]3[C@H]2c2cc(C#Cc4cccnc4)ccc2N(C)[C@H]3CO)cc1	nt	nt	nt	8.5	nt	nt
Cc1cc(C)nc(SCc2ccc(C(=O)NNC(=O)Nc3cccc(Cl)c3)cc2)n1	-3.9	110.6*	nt	22.4	16.7	13.4
O=C(Nc1c(Cl)cccc1Cl)Oc1cccc2cccnc12	nt	nt	nt	73.3*	74.6	nt
C[C@H](CO)N1C[C@H](C)[C@H](CN(C)Cc2ccc(C(F)(F)F)cc2)OCCCC[C@H](C)Oc2ccc(NC(=O)Cc3ccccc3)cc2C1=O	nt	nt	nt	110.1*	nt	nt
C/C=C(\C)C(=O)N1CC2(CC(c3cccc(NC(=O)COc4ccc(Cl)cc4)c3)=NO2)C[C@@H]1C(N)=O (stereo partly drawn)	0.6	-5.9	-23.8	6.2	-4.5	-0.6
CCOc1cc(/C=C2\N=C(SC(C)C(N)=O)N(c3ccc(OC(F)F)cc3)C2=O)ccc1O (stereo not drawn)	17.1	102.5*	22.3	12.8	53.0	-3.4
O=C(O)CC(CC(=O)Nc1ccc(-n2ccc(C(F)(F)F)n2)cc1)c1ccccc1 (stereo not drawn)	-10.5	-7.6	10.8	-38.2	-2.9	0.5
COC(=O)c1cc([N+](=O)[O-])ccc1N1CCN(Cc2ccccc2)CC1	-5.2	0.3	5.7	19.4	14.2	6.5
O=C(N[C@H]1c2ccccc2C[C@H]1O)C1=C[C@H](c2coc3ccccc3c2=O)C[C@H](OCCCCO)O1	nt	nt	nt	10.0	nt	nt
CC(C)OC(=O)CSc1nc(N)c(C#N)c(-c2cccs2)c1C#N	8.2	-2.5	-17.0	27.4	58.2	12.8
Cc1ccc(-n2ncc3c(=O)n(CC(=O)N4CCN(C(=O)c5ccco5)CC4)cnc32)cc1	3.9	nt	24.8	73.0*	14.5	2.6
Cc1ccc(N2C(=O)CC(N(CCc3ccccc3)C(=S)Nc3ccc(N(C)C)cc3)C2=O)cc1 (stereo not drawn)	3.1	94.5*	19.0	12.6	18.4	-4.5
O=C(C[C@@H]1C[C@H]2c3cc(NS(=O)(=O)c4ccc(F)cc4)ccc3O[C@H]2[C@H](CO)O1)NCc1ccc(-c2ccccc2)cc1	nt	nt	nt	88.0*	nt	nt
COc1cc(C2C3=C(COC3=O)Oc3cc4c(cc32)OCO4)ccc1OC(C)=O (stereo not drawn)	nt	nt	nt	-4.1	0.7	23.9
COC(=O)C1CCCCN1C(=O)c1cc(COc2cccc3cnccc23)on1 (stereo not drawn)	101.3*	3.4	49.5	28.2	79.3	nt
COc1ccc(C2CC(c3ccncc3)=NN2c2ccc(S(N)(=O)=O)cc2)cc1 (stereo not drawn)	nt	nt	27.4	-41.5	-139.2	-79.6
CCCNC(=O)C[C@@H]1CC[C@@H]2[C@H](COc3ccc(NC(=O)COC)cc3C(=O)N2C)O1	nt	nt	nt	-14.4	nt	nt
C[C@H](CO)N1C[C@H](C)[C@@H](CN(C)Cc2ccncc2)Oc2ccc(NS(=O)(=O)c3cccs3)cc2CC1=O	nt	nt	nt	-0.9	nt	nt
CC(=O)N1CCN(c2ccc(Oc3ccc([N+](=O)[O-])c(C(F)(F)F)c3)cc2)CC1	94.7*	-3.5	48.9	nt	77.7	67.3*
C[C@H]1CN([C@@H](C)CO)C(=O)Cc2cc(NC(=O)Cc3ccccc3)ccc2O[C@@H]1CN(C)C(=O)Nc1cccc2ccccc12	nt	nt	nt	13.9	nt	nt
